A selection: hits, their analogues and other compounds. The true share with any hit is near 9.3%.
ELG1 genotoxic – qHTS screen for small molecules that induce genotoxicity in human embryonic kidney (HEK293T) cells expressing luciferase-tagged ELG1. HEK293T ELG1-luciferase reporter, luminescence, 16 h. Potency, µM (doses to about 46 µM), without a hit: at the highest dose activity change, positive = activation, usual class: activators. actives 1.3% (n = 330,000). AID 504466, 2011; further: % of control where 0% means no effect; nearly all actives have a fitted effect of over 60% in size
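Reporter readout depends on ELG1 protein level, which increases with genetic stress. After 16 hr compound exposure at 37 °C, luciferase activity was quantified using ONE-Glo.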
Rab9 promoter act – qHTS Assay for Rab9 Promoter Activators. Huh7 Rab9 promoter-luciferase reporter, luminescence, 24 h. Potency, µM (titrated, usually from 9.22 µM), inactives show at the top dose activation, negative = inhibition, usual class: activators. actives 2.8% (n = 320,000). AID 485297, 2010; further: % of control where 0% means no effect; nearly all actives have a fitted effect of over 60% in size
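Steps: seed 1500 Huh7 Rab9-luc cells per well, rest 2 h at 37 °C; add compound in DMSO; incubate 24 h; add luciferase reagent, 10 min ambient; read luminescence.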
FLuc modulator – qHTS profiling assay for firefly luciferase inhibitor/activator using purifed enzyme and Km concentrations of substrates (counterscreen for miR-21 project) | purified FLuc, Km substrates, luminescence inhibition | AID 588342, 2011 | Potency, µM (series often up to 57.5 µM), for the others: at the top dose activity change, negative = inhibition, most hits filed as inhibitors | Luciferin 4-monooxygenase (Photinus pyralis), P08659 | actives 6.9% (n = 360,000);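 further: plate controls were vehicle for no effect and reference inhibitor for full effect; nearly all actives have a fitted effect of over 55% in size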
Target sequence (P08659 whole entry, looked up): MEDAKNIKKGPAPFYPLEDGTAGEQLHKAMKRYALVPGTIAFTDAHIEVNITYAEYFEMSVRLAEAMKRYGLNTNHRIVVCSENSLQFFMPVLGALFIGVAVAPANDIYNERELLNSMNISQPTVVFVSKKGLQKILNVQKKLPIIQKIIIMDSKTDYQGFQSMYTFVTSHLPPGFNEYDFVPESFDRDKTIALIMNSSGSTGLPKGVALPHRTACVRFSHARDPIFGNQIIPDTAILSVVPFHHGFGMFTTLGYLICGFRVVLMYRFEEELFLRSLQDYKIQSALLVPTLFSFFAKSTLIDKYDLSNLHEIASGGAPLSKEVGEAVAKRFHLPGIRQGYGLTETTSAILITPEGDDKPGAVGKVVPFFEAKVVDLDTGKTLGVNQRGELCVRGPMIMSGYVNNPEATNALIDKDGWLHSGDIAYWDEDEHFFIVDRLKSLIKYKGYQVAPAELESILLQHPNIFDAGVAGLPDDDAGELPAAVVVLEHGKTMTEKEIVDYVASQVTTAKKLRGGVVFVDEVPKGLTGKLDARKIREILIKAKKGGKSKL
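Biochemical qHTS of compounds, final roughly 60 µM downward over six points, against 10 nM purified firefly luciferase using Km concentrations of substrates (10 uM D-luciferin, 10 uM ATP) in Tris acetate pH 7.5 buffer; luminescence output.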
NPC1 promoter act – qHTS Assay for NPC1 Promoter Activators | Huh7 NPC1 promoter luciferase reporter, 24 h | Potency, µM (doses to about 9.22 µM), inactives show top-dose activation, actives largely listed as activators | actives 2.4% (n = 320,000); further: % of control where 0% means no effect; nearly all actives have a fitted effect of over 60% in size
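Compounds in DMSO were transferred onto Huh7 NPC1-luciferase reporter cells pre-incubated 2 h; after 24 h at 37 °C, Amplite reagent was dispensed and luminescence recorded 10 min later.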
SMN2 splice up – qHTS Assay for Enhancers of SMN2 Splice Variant Expression; HEK293 SMN2-luciferase splicing reporter, luminescence, 30-36 h; Potency, µM (titrated, usually from 46.1 µM), for inactives: top-dose activity change, positive = activation, most hits filed as activators; actives 2.8% (n = 210,000); further: % of control where 0% means no effect; nearly all actives have a fitted effect of over 55% in size
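HEK293 cells carry an SMN2 minigene-luciferase reporter in which exon 7 inclusion puts luciferase in frame. Cells were seeded at 2000 cells/well, attached for 10-12 hours, then exposed to compounds for 30-36 hours at 37C before ONE-Glo luminescence.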
ELG1 repair inh – qHTS screen for small molecules that inhibit ELG1-dependent DNA repair in human embryonic kidney (HEK293T) cells expressing luciferase-tagged ELG1; HEK293T ELG1-luciferase reporter, luminescence, 16 h; DNA damage induced by 5-fluorouridine; AID 504467, 2011; Potency, µM (titrated, usually from 46.1 µM), for inactives: at the top dose activity change, negative = inhibition, hits mostly inhibitors; actives 2.3% (n = 330,000); further: on the % scale 0 is the no-effect control and ±100 the full control effect; nearly all actives have a fitted effect of over 55% in size
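In this reporter screen, reduction of luminescence relative to DMSO vehicle indicated activity. Compounds and 5-fluorouridine were added together to 2,000 cells per well, incubated for 16 hr at 37 °C, then developed with ONE-Glo.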
* marks the source's active call; other numbers are inactive results; ? = inconclusive; . = no result shown. The call rests on the fitted dose curve; in most records, active means well fitted curve in the direction sought with a large enough effect; inconclusive means small, poorly fitted or top-dose-only effect, or another doubt; inactive means no such curve, though single readings can be large; an effect the other way counts as inactive or inconclusive. Potency means the concentration at half of the fitted maximal effect.

SMILES	ELG1 genotoxic	Rab9 promoter act	FLuc modulator	NPC1 promoter act	SMN2 splice up	ELG1 repair inh
COc1ccc(OC)c(Nc2nc(-c3sc(C)nc3C)cs2)c1	-2%	1%	?	0%	-17%	?
C/C(=N/Nc1nc(C)cc(C)n1)c1ccc(Br)cc1	-13%	-14%	-4%	0%	.	?
COc1ccc(C2Nc3ccccc3C(=O)N2c2ccc(C)cc2)cc1COc1ccccn1 (stereo unspecified)	?	3.2µM*	?	3.2µM*	11µM*	?
Cc1ccccc1-c1nc2cc(Cl)ccc2o1	?	?	2.1µM*	?	.	?
N/C(=N/O)c1ccccc1N1CCC(Cc2ccccc2)CC1	-11%	-6%	6%	-3%	-93%	15µM*
CCN1C(=O)C2C(C1=O)N1C(c3cccs3)C3C(=O)N(CC)C(=O)C3N1C2c1cccs1 (stereo unspecified)	1%	-1%	2%	2%	3%	-9%
Cc1ccc(NC(=O)c2ccc3nsnc3c2)c(Cl)c1	?	0.32µM*	1.5µM*	0.5µM*	.	?
O=C(NC1CC1)c1ccc(F)cc1Cl	1%	0%	3%	9%	0%	?
CCCCNC(=O)COC(=O)c1c2c(nc3ccccc13)CCC2	-17%	-1%	-12%	-7%	.	?
Cc1ccccc1NC(=O)COC(=O)C1C2CC3OC(=O)C1C3C2 (stereo unspecified)	-2%	4%	-10%	-6%	.	-8%
COc1cccc(NC(=O)CN(C)C(=O)c2ccc(-c3cccc(C(F)(F)F)c3)o2)c1	-2%	-3%	2%	-5%	.	-3%
COc1ccc(-c2noc(-c3ccc(N4CCCC4)c([N+](=O)[O-])c3)n2)cc1OC	.	.	-17%	.	.	.
CCSc1ccc2nnc(-c3cccc(F)c3)n2n1	-10%	0%	1%	2%	-28%	21µM*
Cn1c(=O)[nH]c(=O)c2c1nc(Br)n2CCC(=O)c1ccccc1	2%	14%	-1%	-4%	-12%	-21%
Cc1ccc(-c2cnn(-c3ccccc3)c2N)cc1	?	1.1µM*	1.3µM*	0.45µM*	.	?
Cc1oc(C(C)(C)C)cc1C(=O)Nc1cccc(/C=C\C(=O)O)c1	9%	2%	8.5µM*	2%	8%	?
O=C(Cn1cc(SCc2ccccc2Cl)c2ccccc21)N1CCOCC1	13%	?	12µM*	?	18µM*	?
CC(=O)c1ccc(OCC(O)COc2ccc(C(C)=O)cc2)cc1	3%	12%	-1%	-1%	-26%	-5%
CCOc1ccc(OCCN2C(=O)c3ccccc3C2=O)cc1	-12%	-4%	-15%	-2%	.	8.2µM*
O=C(COc1ccccc1)N1CCN(C(=O)COc2ccccc2)CC1	1%	-6%	-1%	1%	.	-2%
CC(=O)c1ccc(OCc2cc(C(=O)NCCN3CCCC(O)C3)no2)cc1 (stereo unspecified)	-1%	-1%	4%	-3%	.	9%
CCOC(=O)CSc1nc(-c2ccccc2)cc(C(F)(F)F)c1C#N	.	.	0%	.	4%	.
CC(C)NC(=O)CSCc1c(Cl)cccc1Cl	-5%	5%	3%	0%	8%	12%
O=C(Nc1ccc(-n2ccc(C(F)(F)F)n2)cc1)c1cccs1	?	3.2µM*	11µM*	2.8µM*	.	?
Cc1ccc(-n2ncc(Cl)c2C(=O)NC2CC2)cc1	?	1.8µM*	11µM*	3.2µM*	.	?
